Screening results deposited in PubChem by several laboratories.
ANO1 block – TMEM16A chloride channel inhibitors, primary screen, cell-based, HTS | normalized B-score (activity score, 25-100; higher = stronger inhibition) at 10 µM | 310,000 tested, 1.2% active | Anoctamin-1 (Mus musculus), Q8BHY3 | HEK293 TMEM16A/YFP iodide influx fluorescence, ionomycin;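 active means ratio plate-corrected score three or more library SD toward inhibition, starting fluorescence score within five deviations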;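 further: score derived from kinetic fluorescence span divided by baseline fluorescence per well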
ANO1 activ – TMEM16A chloride channel activators or potentiators, primary screen, cell-based, HTS | HEK293 TMEM16A/YFP-H148Q/I152L, iodide quench fluorescence; hits give low values | B-score at 10 µM | Anoctamin-1 (Mus musculus), Q8BHY3 | 340,000 tested, 0.3% active;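 active means fluorescence-ratio B-score plate-corrected deviation score at least 3 library SD below zero, with starting fluorescence score within 5 deviations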;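 further: channel opened by trigger with iodide after compound preincubation; score built on the fluorescence ratio of max minus min over baseline; more negative score means more quench and so TMEM16A activation or potentiation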
PKA-R2B act – activators of PKA-R2B holoenzyme, primary screen, biochemical, fluorescence polarization, Cy5-IP20, human. 340,000 tested, 0.079% active. AID 504700, 2011. PKA-R2B holoenzyme dissociation; R2B truncated from residue 108, S112A mutant; 0% DMSO only, 100% 113 µM cGMP. cAMP-dependent protein kinase catalytic subunit beta (Homo sapiens) + cAMP-dependent …. activation, % at 11.4 µM;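 active means activation above a cutoff set at the mean over all compounds plus 3 SD, cut at about 18% in these data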;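 further: higher means more holoenzyme dissociation and a rise in polarization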
PKA-R1A act – activators of PKA-R1A holoenzyme, primary screen, biochemical, fluorescence polarization, Cy5-IP20, bovine R1A, mouse PKAc; cAMP-dependent protein kinase type I-alpha regulatory subunit (Bos taurus) + …; PKA-R1A dissociation; scaled: DMSO 0%, 113 µM cGMP 100%; activation, % at 11.4 µM; 340,000 tested, 0.083% active;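 active means percent activation above the mean of all tested compounds plus 3 SD, cut at about 19% in these data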;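 further: higher means more PKAc released from R1A so a rise in polarization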
CHT PAM – CHT positive allosteric modulators, primary screen, cell-based, membrane potential dye, choline EC20 | High affinity choline transporter 1 (Homo sapiens), Q9GZV3 | CHT-expressing cells; hits give high values; LV-AA mutant CHT in HEK293 cells | B-score at 10 µM | 310,000 tested, 0.49% active;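 active means initial fluorescence not abnormally high and integrated response B-score, plate-corrected, over 3 SD above library mean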
CHT block – inhibitors of human choline transporter CHT | High affinity choline transporter 1 (Homo sapiens), Q9GZV3 | CHT-expressing cells, membrane potential dye, choline response; hits give low values | AID 488975, 2010 | 310,000 tested, 0.86% active | B-score at 10 µM;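 active means B-score over 3 SD under the library average, and starting fluorescence ratio not unusually high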;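 further: choline stimulus applied at its EC90 after an EC20 pre-addition; B-score computed on integrated fluorescence ratio after choline addition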
CHT block conf – CHT inhibitors, confirmation, cell-based, membrane potential dye, duplicate; shares compounds with CHT block; CHT-expressing cells, choline membrane potential dye; LV-to-AA substituted CHT, HEK293 cells; CHT activity remaining % of control (hits give low values), % at 10 µM; 2,400 tested, 70% active;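 active means choline transporter activity left, mean of duplicates at 10 µM, below buffer-only control mean minus 3 SD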;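 further: depolarization triggered by choline at its EC90 following an EC20 pre-addition; 0% = hemicholinium-3 full block and 100% = buffer-only control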
HEK293 CHT ctr – membrane potential effects in parental HEK293, counter-screen for CHT inhibitor project, cell-based, membrane potential dye | shares compounds with CHT block | choline response; active = decrease or increase beyond buffer ±3SD | membrane potential ratio readout (active if shifted either direction beyond buffer ±3SD; no single direction) at 10 µM | 2,400 tested, 4% active;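 further: parental cells lack the transporter so any hit is non-specific; ratio is peak minus trough fluorescence over baseline after EC90 choline challenge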
* marks the source's active call; other numbers are inactive results; i = inactive; . = not tested or not shown. Compounds with a hit are over-represented: about 2.5% of the library has one in this group of screens.

SMILES	ANO1 block	ANO1 activ	PKA-R2B act	PKA-R1A act	CHT PAM	CHT block	CHT block conf	HEK293 CHT ctr
COC(=O)Cn1ccc(N(C)C)c(C#N)c1=O	i	i	-6.9	-9.0	i	-15.1*	8.7%*	i
CCCC1NC(=O)c2cc3ccccc3cc2-n2c1nc1ccc(C)cc1c2=O (centres undefined)	.	.	-1.1	-6.8	.	.	.	.
Cc1cc(C)c(C#N)c(N)n1	i	i	0.5	1.4	i	-8.64*	i	i
COc1cc(SC)ccc1C(=O)NC1CCCCC1	i	i	7.7	12.8	i	-6.19*	i	i
CN(C1CCCC1)C1CCN(C(=S)Nc2cc(F)cc(F)c2)CC1	i	i	-1.5	-13.5	i	i	.	.
Cc1ccccc1OCCn1c(C)nc2ccccc21	i	i	-4.6	0.1	i	-5.18*	i	i
O=C(Nc1cccc(C(F)(F)F)c1)C1CCN(S(=O)(=O)c2cccnc2)CC1	i	i	0.5	-8.1	i	-5.37*	55.2%*	i
CCCCn1c(SCn2nnc3ccccc3c2=O)nc2cc(S(N)(=O)=O)ccc21	i	i	-0.9	1.9	i	-6.24*	48.8%*	i
CN(C)CCN(C(=O)c1ccc2c(c1)OCCO2)c1nc2c(Cl)cccc2s1	i	i	3.8	4.3	i	i	.	.
Cc1c(C)n(O)c2ccc3nonc3c12	i	i	-6.7	7.2	i	-6.82*	6.2%*	i
CCOC(=O)N1CCN(C(=O)C2CCN(C(=O)c3ccc(C(C)(C)C)cc3)CC2)CC1	i	i	-0.9	2.5	i	i	.	.
Cc1cc(C)cc(NC(=O)CCc2c(C)nn(-c3ccc(N4CCCCC4)nn3)c2C)c1	i	i	-2.0	-9.4	i	i	i	i
O=CC1=C(c2ccccc2)Oc2ccccc2O1	i	i	-5.3	-15.6	i	i	i	i
CC1CCC(NC(=O)c2nc(Cn3ccc([N+](=O)[O-])n3)no2)CC1 (centres undefined)	i	i	-1.8	0.8	i	i	.	.
Nc1ccccc1-c1nnc(-c2ccccc2N)n1N	i	i	0.7	-5.1	i	i	.	.
CCCN(CC(=O)Nc1cc(Cl)ccc1Cl)C(=O)/C=C/c1cc(OC)ccc1OC	.	i	-0.8	5.4	.	.	.	.
CCOC(=O)c1sc(NC(=O)c2cc(-c3ccc(C)cc3)nc3ccccc23)c(C#N)c1C	i	i	-7.5	7.5	i	i	.	.
O=C(On1c(-c2ccccc2)nc2ccccc2c1=O)c1ccco1	100*	i	2.7	-3.5	i	-9.72*	57.0%*	i
COc1ccccc1C(=O)Nc1nnc(S(=O)(=O)N2CCC(C)CC2)s1	i	i	-10.0	-2.9	i	i	.	.
COc1ccc(C/C(O)=C(\C#N)c2nc3ccccc3s2)cc1	100*	i	5.5	-7.0	i	-4.96*	55.0%*	i
CCOC(=O)c1ccc(NC(=O)c2ccc(C)c(S(=O)(=O)N3CCOCC3)c2)cc1	i	i	8.5	0.3	i	-5.5*	68.3%*	i
COc1ccccc1NC(=O)c1nnn(Cc2ccccc2)c1NC(=O)C(F)(F)F	i	i	-2.0	-6.9	i	i	.	.
CCN(C(=O)c1c(C)noc1C)c1c(N)n(Cc2ccccc2)c(=O)[nH]c1=O	.	i	-3.9	12.4	.	.	.	.
C=CCn1c(SCC(=O)N(CCO)CCO)nc2sc3c(c2c1=O)CCC3	i	i	9.5	1.6	i	i	.	.
COCCNC(=S)N1CCN(c2nc(-c3ccc(Cl)cc3)cs2)CC1	i	i	-12.6	-13.9	i	-7.48*	i	i
SMILES	ANO1 block	ANO1 activ	PKA-R2B act	PKA-R1A act	CHT PAM	CHT block	CHT block conf	HEK293 CHT ctr
CCCCn1nc2cc(C(=O)NC3CCc4ccccc43)ccc2c1OCC (centres undefined)	i	i	0.9	8.8	i	-5.47*	33.8%*	i
O=C(CCc1ccc(S(=O)(=O)N2CCOCC2)cc1)N1CCc2ccccc2C1	i	i	-0.8	-11.7	i	-5.76*	66.0%*	i
NC(=O)c1cc(Cl)ccc1OCC(=O)N1CCCc2ccccc21	i	i	-7.4	-3.6	i	i	.	.
CCN(CC(=O)Nc1ccc(Br)cc1)C(=O)Cc1cccc(F)c1	i	i	0.3	5.7	i	i	.	.
O=C(NN1C(=O)/C(=C/c2cccc(O)c2)SC1=S)c1ccccc1O	i	i	-2.6	-13.6	i	-5.23*	67.8%*	i
COc1cc(SC)ccc1C(=O)OCC(=O)NC1CCCCC1	i	i	-17.2	-0.7	i	i	.	.
Cc1cnc(C)c(N2CCN(Cc3nc(-c4cccc(F)c4F)oc3C)CC2)n1	i	i	-13.0	-1.1	i	-7.21*	28.6%*	i
O=C(CCC(=O)N1CCOc2ccc(Cl)cc21)NCc1ccccc1	i	i	6.0	12.8	i	-6.31*	i	i
Cc1ccc(-c2nn(-c3ccccn3)c(=O)c3ccccc23)cc1	i	i	-4.5	1.2	i	-5.22*	66.6%*	i
CC(/C=C1\NC(=S)NC1=O)=C\c1ccccc1	i	i	-7.9	-9.1	i	-5.45*	67.6%*	i
COc1ccc(C(=O)N/C(=C\c2ccco2)C(=O)NCCN2CCOCC2)cc1	i	i	-9.0	-11.1	i	i	.	.
O=C(O)CCNC1C=CS(=O)(=O)C1 (centres undefined)	i	i	.	.	i	-6.19*	i	i
